We go through six substances from ChEMBL document CHEMBL1201862, “PubChem BioAssay data set” (2004).

The campaign covered roughly 44,000 sequences. About 4,100 (9.3%) were called active. No stated cut-off is given here; in the data, active = GI50 up to about 1.1 µM and inactive = higher. Only a selection was taken, and actives are over-represented in it overall. Potency and affinity values are given separately.

The test system of the test is MDA-MB-435.
With “[Bis(aminomethyl)tetramethylenesilane]dichloropaltinum(II), CHEMBL2146205”, the GI50 is 3.51 µM. That is a single-digit micromolar value. Then “[Bis(aminomethyl)tetramethylenesilane]tetrachloropaltinum(IV), CHEMBL2146189”, with 9.02 µM; and CISPLATIN, CHEMBL11359, with 5.96 µM. For “[Bis(aminomethyl)pentamethylenesilane]dichloropaltinum(II), CHEMBL2146202”, growth was halved (GI50) at 1.31 µM. On to “[Bis(aminomethyl)pentamethylenesilane]tetrachloropaltinum(IV), CHEMBL2146204”, for which the GI50 was found to be 0.438 µM. The same measure for “[Bis(aminomethyl)dimethylsilane]tetrachloroplatinum(IV), CHEMBL2146190”: 13.9 µM.

A word on the GI50: it is the concentration that inhibits growth by half. Higher therefore signals less potent growth inhibition.
